Where “and” joins values, the source holds several entries; their conditions need not be identical. Equal values may be shown once. Records with an inconclusive call do not appear. Calls of active or inactive are those of the source. Unless noted, calls come from the whole dose curve; as a rule, active = well fitted curve in the direction sought with a large enough effect in the repeat runs; inconclusive = weak or mixed curves; inactive = no such curve, though single readings can be large; an effect the other way counts as inactive or inconclusive.
Tests used:
[1] = qHTS assay to identify small molecule antagonists of the sonic hedgehog signaling (Shh) pathway (AID 1259369; calls by dose curve; note: nearly all actives have a fitted effect of over 45% in size; note: potency is the fitted concentration of half-maximal effect)
Outline: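 Conditioned medium drives Shh signalling in 3T3Gli1-Luc cells; compounds in DMSO co-applied, 24hr at 37 C, then luciferase luminescence.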

[2] = qHTS assay to identify small molecule agonists of the androgen receptor (AR) signaling pathway in the presence of an antagonist - cell viability counter screen (AID 1259379); note: nearly all actives have a fitted effect of over 25% in size; note: potency is the fitted concentration of half-maximal effect;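 for activity change, negative = cytotoxicity: MDA-kb2 human breast cancer cells carrying an MMTV luciferase reporter; series mostly up to about 92 µM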
Outline: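 A CellTiter-Fluor read-out measured viability of MDA-kb2 reporter cells (MMTV promoter with AR and GR response elements). Treatment: nilutamide 3.0uM final with compounds at 15 concentrations, 16 hr, 37C, 0% CO2.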

[3] = qHTS assay to identify small molecule agonists of the estrogen receptor beta (ER-beta) signaling pathway - cell viability counter screen (AID 1259380); note: nearly all actives have a fitted effect of over 30% in size; note: potency is the fitted concentration of half-maximal effect
Outline: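 Cells used were ER-beta-UAS-bla HEK293T in medium with 2% charcoal-stripped FBS. They were treated for 16 hr at 37C. Viability came from CellTiter-Glo luminescence.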

[4] = qHTS assay to identify small molecule antagonists of the estrogen receptor beta (ER-beta) signaling pathway - cell viability counter screen (AID 1259382); note: nearly all actives have a fitted effect of over 55% in size; note: potency is the fitted concentration of half-maximal effect; for activity change, negative = cytotoxicity: series mostly up to about 92 µM
Outline: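 Agonist-stimulated (1nM E2) ER-beta-UAS-bla HEK293T cells are incubated with library compounds for 16 hr at 37C. Cell viability is then assessed in the reporter-assay wells by adding CellTiter-Glo and reading luminescence after 30 min.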

[5] = molecular target: Estrogen receptor (Homo sapiens) (UniProt P03372); assay: qHTS assay to identify small molecule agonists of the estrogen receptor alpha (ER-alpha) signaling pathway in the presence of an antagonist (AID 1259383; calls by dose curve; note: top concentration of the series differs between compounds; nearly all actives have a fitted effect of over 15% in size)
Outline: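 Using VM7Luc4E2 cells seeded 24hr before treatment, antagonist ICI-182,780 (10.0nM final) was added, followed by compounds at 15 concentrations. Plates incubated 22hr; ONE-Glo luminescence quantified reporter activity.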

[6] = qHTS assay to identify small molecule agonists or antagonists of the thyroid stimulating hormone receptor (TSHR) signaling pathway - wild type cell line counter screen (AID 1259384; calls by dose curve)
Outline: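 Wild-type HEK293 cells were plated 18 h at 37 C/5% CO2, pin-dosed with compound plus Ro20-1724 medium, held 30 min at room temperature, then given cAMP-d2 and anti-cAMP-cryptate; fluorescence was read after 1 h. Fifteen concentrations, triplicate.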

[7] = qHTS assay to identify small molecule agonists of the estrogen receptor alpha (ER-alpha) signaling pathway in the presence of an antagonist - cell viability counter screen (AID 1259386);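 note: series mostly up to about 92 µM; cells exposed to compounds for 22 h at 37 °C before the viability read; nearly all actives have a fitted effect of over 30% in size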
Outline: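 ICI-182,780 at 10.0nM final accompanies the compound titration (15 concentrations, 22hr, 37C) on VM7Luc4E2 cells. The CellTiter-Fluor fluorescence readout runs in the same wells as the luciferase assay.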

[8] = molecular target: Progesterone receptor (Homo sapiens) (UniProt P06401); assay: qHTS assay to identify small molecule agonists of the progesterone receptor (PR) signaling pathway (AID 1346784; calls by dose curve; note: nearly all actives have a fitted effect of over 30% in size)
Outline: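 HEK 293T PR-UAS-bla reporter cells, 2% charcoal-stripped FBS; 6 hr settle at 37C/5% CO2, compound (DMSO) 16 hr, LiveBLAzer B/G FRET substrate 2 hr RT, fluorescence intensity read.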

[9] = molecular target: Progesterone receptor (Homo sapiens) (UniProt P06401); assay: qHTS assay to identify small molecule antagonists of the progesterone receptor (PR) signaling pathway (AID 1346795; active = well fitted inhibition curve with a large enough effect in the signal ratio in the repeat runs, not every such curve was filed as active; the % refers to the signal ratio)
Outline: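 Beta-lactamase reporter, HEK293T PR-UAS-bla line; 2% charcoal-stripped FBS; 6 hr pre-incubation, 37C/5% CO2. Compound + R5020 1 nM final, 16 hr. LiveBLAzer B/G FRET substrate, 2 hr RT; fluorescence intensity read.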

[10] = qHTS assay to identify small molecule antagonists of the progesterone receptor (PR) signaling pathway - cell viability counter screen (AID 1346798); note: nearly all actives have a fitted effect of over 50% in size; note: potency is the fitted concentration of half-maximal effect; for activity change, negative = cytotoxicity: series mostly up to about 92 µM
Outline: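 Luminescence readout (CellTiter-Glo, 30 min, RT) of viability in PR-UAS-bla HEK293T cells exposed to compound and R5020 agonist for 16 hr at 37C, 5% CO2; run in the same wells as the beta-lactamase reporter read.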

[11] = qHTS assay to identify small molecule agonists of the progesterone receptor (PR) signaling pathway - cell viability counter screen (AID 1346799; calls by dose curve; note: nearly all actives have a fitted effect of over 45% in size; note: potency is the fitted concentration of half-maximal effect)
Outline: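 HEK293T PR-UAS-bla, 3,000 cells/well, 2% charcoal-stripped FBS; 6 h settle, compound 16 h at 37C/5% CO2; LiveBLAzer 2 h RT, then CellTiter-Glo 30 min RT, luminescence read.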

[12] = qHTS assay to identify small molecule antagonists of the TGF-beta/Smad signaling pathway - cell viability counter screen (AID 1346824); note: nearly all actives have a fitted effect of over 50% in size; note: potency is the fitted concentration of half-maximal effect
Outline: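 SBE-bla HEK 293T cells were plated overnight at 37 C, then given compounds in DMSO plus TGF-beta1 (added as 0.25 ng/mL solution) for 5 hr. After the bla read, CellTiter-Glo was added to the same wells and luminescence read after 30 min at room temperature.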

[13] = qHTS assay to identify small molecule agonists of the TGF-beta/Smad signaling pathway - cell viability counter screen (AID 1346829); note: nearly all actives have a fitted effect of over 45% in size; note: potency is the fitted concentration of half-maximal effect; for activity change, negative = cytotoxicity: top concentration of the series differs between compounds
Outline: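 Tox21 qHTS format: SBE-bla HEK 293T cells treated with DMSO-dissolved compounds for 5 hr; CellTiter-Glo luminescence after 30 min at room temperature.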

[14] = qHTS assay to identify small molecule agonists of the TGF-beta/Smad signaling pathway (AID 1346859; active = well fitted activation curve with a large enough effect in the signal ratio in the repeat runs, not every such curve was filed as active; the % refers to the signal ratio; note: series mostly up to about 77 µM)
Outline: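 Read-out: fluorescence at 460 and 530 nm (405 nm excitation) after a 2 hr room-temperature incubation with beta-lactamase FRET substrate. SBE-bla HEK 293T cells had been treated with test compounds for 5 hr at 37 C.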

[15] = molecular target: Thyrotropin-releasing hormone receptor (Homo sapiens) (UniProt P34981); assay: qHTS assay to identify small molecule antagonists of the thyrotropin-releasing hormone receptor (TRHR) signaling pathway (AID 1346877; active = well fitted inhibition curve with a large enough effect in the repeat runs, not every such curve was filed as active; note: series mostly up to about 51 µM)
Outline: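 Screening used HEK293 cells engineered with TRHR, with a brief 5 min room-temperature compound exposure preceding addition of TRH to 1 nM. The read-out was kinetic calcium-dye fluorescence, concentration-response from 15 doses in triplicate.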

[16] = molecular target: Thyrotropin-releasing hormone receptor (Homo sapiens) (UniProt P34981); assay: qHTS assay to identify small molecule agonists of the thyrotropin-releasing hormone receptor (TRHR) signaling pathway (AID 1346891; calls by dose curve;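 note: HEK293 cells expressing TRHR with calcium dye readout; series mostly up to about 58 µM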)
Outline: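 HEK293/TRHR cells, 1500 per well, 18 h 37 °C; Ca dye 2 h 37 °C; pin-tool compound addition (agonist mode); kinetic fluorescence 3 min, 1 s reads; 15 concentrations, triplicate.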

[17] = molecular target: Thyrotropin receptor (Homo sapiens) (UniProt P16473); assay: qHTS assay to identify small molecule antagonists of the thyroid stimulating hormone receptor (TSHR) signaling pathway (AID 1259385; calls by dose curve; note: nearly all actives have a fitted effect of over 20% in size)
Outline: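 TSHR-HEK293 cells were plated and held 18 h at 37C/5% CO2, then given compound plus Ro20-1724 and stimulated with TSH at 1.5 ng/mL final. After 30 min at room temperature, cAMP was detected with cAMP-d2/anti-cAMP-cryptate (1 h) by fluorescence.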
% is set by controls: 0 for no effect and ±100 for the full control effect.

Chain of Thyrotropin-releasing hormone receptor (Homo sapiens) (P34981 whole entry, looked up): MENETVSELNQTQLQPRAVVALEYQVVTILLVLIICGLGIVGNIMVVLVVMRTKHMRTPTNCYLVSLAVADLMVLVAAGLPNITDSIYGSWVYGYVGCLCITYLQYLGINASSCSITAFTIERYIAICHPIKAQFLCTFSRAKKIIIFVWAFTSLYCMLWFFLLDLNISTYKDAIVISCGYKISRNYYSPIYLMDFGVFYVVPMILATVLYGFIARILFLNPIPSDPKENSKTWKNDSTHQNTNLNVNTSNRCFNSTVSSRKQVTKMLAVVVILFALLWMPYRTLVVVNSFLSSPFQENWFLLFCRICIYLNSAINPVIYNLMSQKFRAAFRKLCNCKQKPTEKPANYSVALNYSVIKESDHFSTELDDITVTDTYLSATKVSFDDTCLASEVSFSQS
Chain of Progesterone receptor (Homo sapiens) (P06401 whole entry, looked up): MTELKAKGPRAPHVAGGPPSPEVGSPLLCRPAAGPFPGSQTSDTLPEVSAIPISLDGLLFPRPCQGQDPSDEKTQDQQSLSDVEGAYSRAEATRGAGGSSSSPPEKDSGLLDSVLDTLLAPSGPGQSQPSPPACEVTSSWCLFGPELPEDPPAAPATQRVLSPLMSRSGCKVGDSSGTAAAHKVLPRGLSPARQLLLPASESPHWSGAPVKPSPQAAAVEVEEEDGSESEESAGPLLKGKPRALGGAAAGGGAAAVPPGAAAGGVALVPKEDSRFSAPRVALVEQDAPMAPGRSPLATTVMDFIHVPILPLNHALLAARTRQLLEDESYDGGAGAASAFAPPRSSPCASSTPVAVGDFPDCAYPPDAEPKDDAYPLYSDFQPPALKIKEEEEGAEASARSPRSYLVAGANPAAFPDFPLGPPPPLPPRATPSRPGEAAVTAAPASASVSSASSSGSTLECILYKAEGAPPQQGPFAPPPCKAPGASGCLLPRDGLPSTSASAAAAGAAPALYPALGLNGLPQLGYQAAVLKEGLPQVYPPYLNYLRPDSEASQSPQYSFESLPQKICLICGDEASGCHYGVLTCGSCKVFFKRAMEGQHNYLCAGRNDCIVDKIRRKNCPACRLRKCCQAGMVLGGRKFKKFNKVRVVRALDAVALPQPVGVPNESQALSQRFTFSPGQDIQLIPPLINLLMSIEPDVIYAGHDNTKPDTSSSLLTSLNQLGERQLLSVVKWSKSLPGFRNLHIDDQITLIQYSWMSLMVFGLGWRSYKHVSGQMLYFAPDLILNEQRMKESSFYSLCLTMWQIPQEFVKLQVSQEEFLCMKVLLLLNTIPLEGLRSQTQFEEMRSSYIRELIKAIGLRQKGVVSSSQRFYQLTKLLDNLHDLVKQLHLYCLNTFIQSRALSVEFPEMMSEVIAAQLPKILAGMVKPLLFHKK
Chain of Estrogen receptor (Homo sapiens) (P03372 whole entry, looked up): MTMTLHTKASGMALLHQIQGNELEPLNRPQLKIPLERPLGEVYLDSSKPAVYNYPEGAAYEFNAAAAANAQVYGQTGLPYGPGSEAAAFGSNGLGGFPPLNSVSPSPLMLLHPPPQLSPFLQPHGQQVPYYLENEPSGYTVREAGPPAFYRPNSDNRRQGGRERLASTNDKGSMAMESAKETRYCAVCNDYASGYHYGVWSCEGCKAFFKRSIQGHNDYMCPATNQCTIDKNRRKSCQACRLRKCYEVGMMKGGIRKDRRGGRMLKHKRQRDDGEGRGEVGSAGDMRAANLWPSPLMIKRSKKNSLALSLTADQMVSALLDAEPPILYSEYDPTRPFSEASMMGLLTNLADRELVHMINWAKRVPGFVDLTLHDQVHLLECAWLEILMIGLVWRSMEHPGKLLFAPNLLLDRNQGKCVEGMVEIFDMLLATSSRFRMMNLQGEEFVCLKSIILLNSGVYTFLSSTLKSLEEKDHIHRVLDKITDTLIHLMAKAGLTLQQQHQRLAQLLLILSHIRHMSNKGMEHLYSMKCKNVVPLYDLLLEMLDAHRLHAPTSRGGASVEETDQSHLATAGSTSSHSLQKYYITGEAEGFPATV
Chain of Thyrotropin receptor (Homo sapiens) (P16473 whole entry, looked up): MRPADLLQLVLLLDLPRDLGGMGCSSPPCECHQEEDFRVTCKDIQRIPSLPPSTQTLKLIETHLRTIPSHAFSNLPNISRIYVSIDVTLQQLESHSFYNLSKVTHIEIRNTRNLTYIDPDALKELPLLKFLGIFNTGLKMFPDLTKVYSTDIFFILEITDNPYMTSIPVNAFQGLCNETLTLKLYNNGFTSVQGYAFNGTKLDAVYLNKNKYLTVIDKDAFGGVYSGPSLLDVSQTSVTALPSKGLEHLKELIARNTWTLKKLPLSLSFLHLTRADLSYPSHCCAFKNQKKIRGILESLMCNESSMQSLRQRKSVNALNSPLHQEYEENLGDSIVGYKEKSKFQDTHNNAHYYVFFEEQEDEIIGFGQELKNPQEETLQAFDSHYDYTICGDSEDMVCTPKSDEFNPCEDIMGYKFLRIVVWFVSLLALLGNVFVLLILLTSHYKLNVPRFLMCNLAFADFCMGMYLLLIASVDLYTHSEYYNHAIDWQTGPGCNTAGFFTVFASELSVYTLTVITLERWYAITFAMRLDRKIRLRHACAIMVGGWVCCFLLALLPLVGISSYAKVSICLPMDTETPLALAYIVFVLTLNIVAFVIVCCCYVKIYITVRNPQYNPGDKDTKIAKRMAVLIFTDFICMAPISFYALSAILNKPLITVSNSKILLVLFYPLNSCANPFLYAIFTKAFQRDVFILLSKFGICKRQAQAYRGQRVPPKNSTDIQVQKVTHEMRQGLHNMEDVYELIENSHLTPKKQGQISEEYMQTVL

Clc1ccccc1
inactive: Potency [2] | Potency [3] | Potency [4] | Potency [5] | outcome [6] | Potency [7] | Potency [8] | Potency [9] | Potency [10] | Potency [11] | Potency [12] | Potency [13] | outcome [14] | Potency [15] | outcome [16]
active: Potency [1] 479 nM

CC[N+]1(C)CCCC(OC(=O)C(O)(c2ccccc2)c2ccccc2)C1 (stereo unspecified)
inactive: Potency [1] | Potency [2] | Potency [3] | Potency [4] | outcome [6] | Potency [17] | Potency [7] | Potency [8] | Potency [9] | Potency [10] | Potency [11] | Potency [12] | Potency [13] | outcome [14] | Potency [15] | outcome [16]

C=CCSSCC=C
inactive: Potency [1] | Potency [2] | Potency [3] | Potency [4] | outcome [6] | Potency [17] | Potency [7] | Potency [8] | Potency [9] | Potency [11] | Potency [12] | Potency [13] | outcome [14] | Potency [15] | outcome [16]

CCCBr
inactive: Potency [1] | Potency [2] | Potency [3] | Potency [4] | Potency [5] | outcome [6] | Potency [7] | Potency [8] | Potency [9] | Potency [10] | Potency [11] | Potency [12] | Potency [13] | outcome [14] | Potency [15] | outcome [16]

CCOC(C(=O)OCCN(C)C)(c1ccccc1)c1ccccc1
inactive: Potency [1] | Potency [2] | Potency [3] | Potency [4] | outcome [6] | Potency [17] | Potency [7] | Potency [8] | Potency [9] | Potency [10] | Potency [11] | Potency [12] | Potency [13] | outcome [14] | Potency [15] | outcome [16]

O=C(O)c1cc(I)cc(I)c1I
inactive: Potency [1] | Potency [2] | Potency [3] | Potency [4] | Potency [5] | outcome [6] | Potency [17] | Potency [7] | Potency [8] | Potency [9] | Potency [10] | Potency [11] | Potency [12] | Potency [13] | outcome [14] | Potency [15] | outcome [16]

CCCCCCCCCCCC[N+](C)(C)CCOc1ccccc1
active: Potency [1] 3.44 µM and 473 nM | Potency [2] 68.6 µM | Potency [4] 19.3 µM and 15 µM | Potency [10] 54.5 µM and 13.3 µM | Potency [11] 24.3 µM and 23.7 µM | Potency [12] 43.7 µM | Potency [13] 55 µM and 26.8 µM
inactive: Potency [5] | outcome [6] | Potency [17] | Potency [7] | Potency [8] | Potency [15] | outcome [16]

CCCCCl
inactive: Potency [1] | Potency [2] | Potency [3] | Potency [4] | outcome [6] | Potency [17] | Potency [7] | Potency [8] | Potency [11] | Potency [13] | outcome [14] | Potency [15] | outcome [16]

CCCC(C)(COC(N)=O)COC(=O)NC(C)C (stereo unspecified)
inactive: Potency [1] | Potency [2] | Potency [3] | Potency [4] | Potency [5] | outcome [6] | Potency [17] | Potency [7] | Potency [8] | Potency [9] | Potency [10] | Potency [11] | Potency [12] | Potency [13] | outcome [14] | Potency [15] | outcome [16]

NC(=O)CF
inactive: Potency [1] | Potency [2] | Potency [3] | Potency [4] | Potency [5] | outcome [6] | Potency [17] | Potency [7] | Potency [8] | Potency [9] | Potency [10] | Potency [11] | Potency [12] | Potency [13] | outcome [14] | Potency [15] | outcome [16]

O=C(O)C(F)(F)C(F)(F)C(F)(F)C(F)(F)C(F)(F)C(F)(F)C(F)(F)C(F)(F)F
active: Potency [3] 12.2 µM
inactive: Potency [1] | Potency [2] | Potency [5] | outcome [6] | Potency [17] | Potency [7] | Potency [8] | Potency [10] | Potency [12] | Potency [13] | outcome [14] | Potency [15] | outcome [16]

CC[N+]1(CCOC(=O)C(O)(c2ccccc2)c2ccccc2)CCCCC1
inactive: Potency [1] | Potency [2] | Potency [4] | Potency [5] | outcome [6] | Potency [17] | Potency [7] | Potency [8] | Potency [9] | Potency [10] | Potency [11] | Potency [12] | Potency [13] | outcome [14]

O=C(O)C(O)C(O)C(=O)O (stereo unspecified)
inactive: Potency [1] | Potency [2] | Potency [3] | Potency [4] | Potency [5] | Potency [7] | Potency [8] | Potency [9] | Potency [10] | Potency [11] | Potency [12] | Potency [13] | outcome [14] | Potency [15] | outcome [16]

Cc1ccc2c(C)cccc2c1
inactive: Potency [1] | Potency [2] | Potency [4] | Potency [5] | outcome [6] | Potency [17] | Potency [7] | Potency [8] | Potency [9] | Potency [10] | Potency [11] | Potency [12] | Potency [13] | outcome [14] | Potency [15] | outcome [16]

CCCCCCCCCCCCN=C(N)N
active: Potency [1] 671 nM
inactive: activity change, negative = cytotoxicity [2] -9.57% [at 3.27 µM] | activity change, negative = cytotoxicity [4] -18.7% [at 3.27 µM] | cAMP activity change [6] 1.76% [at 3.27 µM] | activity change, negative = inhibition [17] 0.876% [at 3.27 µM] | activity change, negative = cytotoxicity [7] -1.52% [at 3.27 µM] | activation [8] 2.06% [at 3.27 µM] | activity change, negative = inhibition [9] 1.76% [at 3.27 µM] | activity change, negative = cytotoxicity [10] 1.32% [at 3.27 µM] | activity change, negative = cytotoxicity [11] 0.561% [at 3.27 µM] | viability change, negative = cytotoxic [12] -21.8% [at 2.72 µM] | activity change, negative = cytotoxicity [13] -9.54% [at 2.72 µM] | activation [14] 1.13% [at 2.72 µM] | activity, negative = inhibition [15] 1.26% [at 1.81 µM] | activation [16] 0.32% [at 2.04 µM]

Source: PubChem BioAssay (Tox21)
